Test results taken from PubChem BioAssay AID2380 (Sanford-Burnham Center for Chemical Genomics, 2010).
The campaign covered roughly 330,000 compounds. About 960 (0.29%) were called active. The entries come from a sample that favours actives as a whole. Values without a mark were called inactive.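 The calls were made as follows: active = compounds whose signal lies at least 3.5 SD above the mean of all wells on their plate; inactive = the rest.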

Experiment: small molecules increasing insulinoma cell replication – ATP luminescence, uHTS, primary screen (AID 2380);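 also: 0% = DMSO-treated cells in low-serum medium and 100% = 10% serum control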
Conditions: MIN6 cells proliferation, ATPlite luminescence, 48 h; at 10 µM; active compounds read high; 100% = growth in 10% serum; cells starved in 0.2% serum

Which proliferation does the source give for `O=C(c1ccc(F)cc1)c1cn(Cc2ccc(F)cc2)c2cc3c(cc2c1=O)OCCO3` here?
Its proliferation is -0.71%.

Which proliferation does the source give for `Cc1cc(NC(=O)CSCC(=O)NC(C)c2ccccc2)no1` (centres undefined) here?
The proliferation was -3.94%.

For `NC(=O)C1CCN(C2OC(=O)c3ccccc32)CC1` (centres undefined), which proliferation is on record?
The proliferation was -1.61%.

For `CC(C)(C)N(Cc1ccccc1)C(=O)c1ccncc1`, which proliferation is on record?
The proliferation was -4.48%.

Which proliferation does the source give for `O=C1NC(c2ccc(-c3ccccc3[N+](=O)[O-])o2)C(C(=O)c2ccc(Cl)cc2)C(O)(C(F)(F)F)N1` (centres undefined) here?
Its proliferation is -2.76%.

With `O=C(CN1CCN(c2ccc(Cl)cc2)CC1)NCc1cccs1` as the molecule, how does the proliferation read?
The proliferation was 0.22%.

Which proliferation does the source give for `O=C(O)c1cc(S(=O)(=O)N(Cc2ccccc2)c2cccc(C(F)(F)F)c2)ccc1Cl` here?
The proliferation was -1%.

With `Cc1cccn2c(=O)c3cc(C(=O)NCCN4CCOCC4)c(=N)n(Cc4cccnc4)c3nc12` as the molecule, how does the proliferation read?
The proliferation was -6.51%.

For `Cc1cccc(NS(=O)(=O)c2cccc(C(=O)NNC(=O)c3ccccc3O)c2)c1`, which proliferation is on record?
The proliferation was 1.68%.

With `COc1ccc(/C=N/NC(=O)C2CC2)c(OC)c1OC` as the molecule, how does the proliferation read?
The proliferation was 0.51%.

Which proliferation does the source give for `CCn1c(=O)c([N+](=O)[O-])c(NCc2ccc3c(c2)OCO3)c2ccccc21` here?
The proliferation was 8.6% (active).

Which proliferation does the source give for `CCOC(=O)c1csc(CCNC(=O)c2oc3c(Cl)cc(C)cc3c2C)n1` here?
Its proliferation is -3.1%.

Which proliferation does the source give for `COc1cccc(N=c2oc3c(C)ncc(CO)c3cc2C(N)=O)c1` here?
The proliferation was -0.09%.

With `CC(C)CNC(=O)C1CCCN(S(=O)(=O)c2ccc(-n3cnnn3)cc2)C1` (centres undefined) as the molecule, how does the proliferation read?
The proliferation was 1.81%.

Which proliferation does the source give for `CCCN1C(=O)C(Cc2nc3ccccc3c(=O)n2-c2ccccc2)c2cc(C)ccc21` (centres undefined) here?
Its proliferation is -2.19%.

For `CC(C)OCCCNC(=S)N1CCC(C(=O)c2ccc3c(c2)OCCO3)CC1`, which proliferation is on record?
The proliferation was -1.17%.

With `CN=C1SC(C(=O)O)CC(=O)N1C` (centres undefined) as the molecule, how does the proliferation read?
The proliferation was -0.72%.

For `C/C(=N\NC(=O)c1ccccc1C)c1ccc(N2CCOCC2)cc1`, which proliferation is on record?
Its proliferation is 5.16% (active).

Which proliferation does the source give for `O=C(O)c1cccc(S(=O)(=O)N2CC=C(c3ccccc3)CC2)c1` here?
Its proliferation is 0.12%.

Which proliferation does the source give for `CCC1(CC)NC(=O)N(CC(=O)OCC(=O)Nc2ccc(C(F)(F)F)cc2)C1=O` here?
Its proliferation is -0.99%.

Which proliferation does the source give for `CCCNC(=O)CCn1nc(-c2ccccc2)c2ccccc2c1=O` here?
The proliferation was 9.9% (active).

For `COc1ccc2cc(-c3[nH]ncc3CNCCn3nc(C)cc3C)ccc2c1`, which proliferation is on record?
The proliferation was -1.3%.

For `CC(=O)Nc1ccc(NC(=O)C(C)OC(=O)c2ccccc2C(=O)c2ccc(Cl)c([N+](=O)[O-])c2)cc1` (centres undefined), which proliferation is on record?
Its proliferation is -5.3%.

For `Cc1nn(C(C)C(=O)NCCC2=CCCCC2)c(=O)c2nn(-c3ccccc3)c(C)c12` (centres undefined), which proliferation is on record?
The proliferation was 11.7% (active).

With `Cc1cc(C)c(S(=O)(=O)NCC2CCC(C(=O)NCc3ccc4c(c3)OCO4)CC2)c(C)c1` (centres undefined) as the molecule, how does the proliferation read?
The proliferation was -1.16%.

For `COc1ccc(CCn2c(=N)c(C(=O)NCc3ccco3)cc3c(=O)n4cccc(C)c4nc32)cc1`, which proliferation is on record?
The proliferation was 10.3% (active).

With `C=CCn1c(=O)c(C(=O)NCc2ccc3c(c2)OCO3)c(O)c2ccccc21` as the molecule, how does the proliferation read?
Its proliferation is -5.37%.

For `CN(CC(=O)Nc1c(Cl)cccc1Cl)C(=O)c1ccncc1`, which proliferation is on record?
Its proliferation is -1.79%.

For `O=C1CCN(Cc2ccccc2)CCN1[C@H](CSc1ccccc1)c1ccccc1`, which proliferation is on record?
Its proliferation is 2.8%.

For `CCOc1ccc(C(=O)Nc2ccc(CN3CCOCC3)cc2)cc1Cl`, which proliferation is on record?
The proliferation was -1.37%.

For `CCCCNC(=O)OCCSCCS(=O)(=O)c1ccc(Cl)cc1`, which proliferation is on record?
The proliferation was -0.91%.

For `CCCn1c(C)cc(/C=C(\C#N)C(=O)OCC(=O)Nc2cc(OC)c(OC)c(OC)c2)c1C`, which proliferation is on record?
The proliferation was -0.86%.

With `COc1ccccc1N=C(C)C1=C(O)COC1=O` as the molecule, how does the proliferation read?
Its proliferation is -1.39%.

With `CN(Cc1c(F)cccc1Cl)S(=O)(=O)c1cccs1` as the molecule, how does the proliferation read?
The proliferation was 0%.

Which proliferation does the source give for `Cc1nn(C(C)C(=O)N2CCOCC2)c(=O)c2nn(-c3ccccc3)c(C)c12` (centres undefined) here?
Its proliferation is -0.46%.

For `CC[C@@H]1Cc2cc(O)ccc2C2=C1c1ccc(O)cc1C[C@H]2CC`, which proliferation is on record?
The proliferation was -8.09%.

Which proliferation does the source give for `COc1ccccc1N=Cc1c(O)c2ccccc2oc1=O` here?
Its proliferation is 6.71% (active).

Which proliferation does the source give for `COCCCNC(=O)Cn1c(=O)n(Cc2ccccc2Cl)c(=O)c2cc(OC)c(OC)cc21` here?
Its proliferation is -2.84%.

Which proliferation does the source give for `CCc1ccc(S(=O)(=O)NCC(O)COc2ccc(OC)cc2)cc1` (centres undefined) here?
The proliferation was 1.69%.

For `O=C(Cc1c(F)cccc1Cl)N1CCN(C(=O)c2ccco2)CC1`, which proliferation is on record?
Its proliferation is -0.41%.

With `Cc1ccc(NC(=O)COC(=O)CNC(=O)c2ccc(Cl)cc2Cl)cc1S(=O)(=O)N1CCOCC1` as the molecule, how does the proliferation read?
Its proliferation is -0.42%.

Which proliferation does the source give for `CCOC(=O)c1sc(NC(=O)CCN2CCOCC2)c(C(=O)OCC)c1C` here?
Its proliferation is -6.14%.

For `O=C(CN1CCN(c2ccc(Cl)cc2)CC1)c1ccccc1`, which proliferation is on record?
Its proliferation is -0.29%.

For `CCOC(=O)Nc1sc(C(=O)N(C)C)c(C)c1C(=O)OCC`, which proliferation is on record?
Its proliferation is 7.91% (active).

For `COC(=O)Cn1nc(-c2ccccc2)c2cc(Cl)ccc21`, which proliferation is on record?
The proliferation was -1.48%.

For `O=C(NN=Cc1ccc(N2CCOCC2)cc1)c1cc2ccccc2cc1O`, which proliferation is on record?
The proliferation was -1.83%.

Which proliferation does the source give for `CN(Cc1ccc(F)cc1Cl)S(=O)(=O)c1cccs1` here?
Its proliferation is 5.5% (active).

Which proliferation does the source give for `CCOC(=O)N1CCN(C(=O)c2ccc3nc4cc(Cl)ccc4c(=O)n3c2)CC1` here?
Its proliferation is -2.76%.

For `CN(CCc1cnn(C)c1)Cc1cn(C)nc1-c1ccccc1F`, which proliferation is on record?
Its proliferation is -0.61%.

Which proliferation does the source give for `COc1ccc(-n2nnnc2SCc2nc(N)nc(N3CCOCC3)n2)cc1` here?
Its proliferation is -2.85%.

Which proliferation does the source give for `COc1cccc(CNC(=O)CCC2CCCN(C(=O)c3cc(C)[nH]n3)C2)c1` (centres undefined) here?
The proliferation was 0.78%.

For `Cc1cc(NC(=O)COn2nnc3ccccc32)no1`, which proliferation is on record?
The proliferation was -1.01%.

For `COc1ccc(-n2nnnc2CNC(=O)c2ccc3ccccc3c2)cc1`, which proliferation is on record?
The proliferation was -1.98%.

Which proliferation does the source give for `CC1CCN(C(=O)/C(=C\c2ccccc2)NC(=O)c2ccccc2)CC1` here?
Its proliferation is 2.17%.

For `CCC(NC(=O)c1ccccc1NC(=O)c1ccccc1)C(=O)NNC(=O)CSc1nc2ccccc2o1` (centres undefined), which proliferation is on record?
The proliferation was -0.4%.

Which proliferation does the source give for `COc1cccc(CNC(=O)CCC2CCCN(C(=O)c3ccoc3C)C2)c1` (centres undefined) here?
The proliferation was 12.3% (active).

Which proliferation does the source give for `CCOC(=O)c1c(NC(=O)CCl)sc(C(=O)N(CC)CC)c1C` here?
The proliferation was -3.42%.

With `COc1cc(N=Cc2c(O)c3ccccc3oc2=O)c(OC)cc1Cl` as the molecule, how does the proliferation read?
The proliferation was 0.34%.

For `CCn1c(=O)cc(SCC(=O)NCc2ccc3c(c2)OCO3)c2ccccc21`, which proliferation is on record?
The proliferation was 0.19%.

For `COc1ccc(N(CC(=O)Nc2cc(OC)cc(OC)c2)S(=O)(=O)c2c(C)n[nH]c2C)cc1`, which proliferation is on record?
The proliferation was -2.27%.

With `Cc1ccc2c(c1)N(S(=O)(=O)c1cc(-c3cc(C)no3)ccc1C)CCO2` as the molecule, how does the proliferation read?
Its proliferation is -6.66%.

For `CC(=O)NC(C)(C)C1CC=C(C)/C(=N\O)C1` (centres undefined), which proliferation is on record?
The proliferation was -0.3%.

Which proliferation does the source give for `O=[N+]([O-])c1ccc2c(c1)C(O)n1nc(-c3ccccc3)nc1S2` (centres undefined) here?
Its proliferation is -0.32%.

Which proliferation does the source give for `CCOC(=O)C(C)n1nc(-c2ccccc2)c2ccccc2c1=O` (centres undefined) here?
Its proliferation is 4.32%.

Which proliferation does the source give for `COC(C(=O)NCc1ccccc1C)c1ccccc1` (centres undefined) here?
Its proliferation is -1.34%.

Which proliferation does the source give for `Cc1ccc(S(=O)(=O)N2CCN(C)CC2)cc1C(=O)NC1CCCCC1` here?
The proliferation was -0.96%.

Which proliferation does the source give for `Cc1ccc(NC(=O)c2ccc(S(=O)(=O)NCC3CCCO3)cc2)cc1C` (centres undefined) here?
Its proliferation is -3.24%.

For `N#Cc1cccc(CN2CCC(=O)N(CCO)CC2)c1`, which proliferation is on record?
The proliferation was -4.43%.

Which proliferation does the source give for `COc1ccc(CN(C(=O)CSc2nnc(-c3ccc(OC)c(OC)c3)o2)c2ccc(F)cc2)cc1` here?
Its proliferation is -1.49%.

For `CC1(C)SC2c3ccccc3C(=O)N2[C@@H]1C(=O)NCc1ccco1` (some centres undefined), which proliferation is on record?
Its proliferation is 0.14%.

For `O=C(Nc1ccc(F)cc1)C1CCCN(S(=O)(=O)c2ccc(-n3cnnn3)cc2)C1` (centres undefined), which proliferation is on record?
Its proliferation is 0% (active).

With `Cc1cc(NC(=O)CSc2nc3ccccc3n2CC(C)C)no1` as the molecule, how does the proliferation read?
The proliferation was 7.98% (active).

Which proliferation does the source give for `COc1ccc(OC)c(NC(=O)CC(Cc2ccccc2OC)C(=O)O)c1` (centres undefined) here?
The proliferation was -2.33%.

For `CC1(C)C2CC=C(/C=N/NC(=O)C3CC3)C1C2` (centres undefined), which proliferation is on record?
Its proliferation is 7.56% (active).

Which proliferation does the source give for `COc1ccccc1N(C)C(=O)c1cc(S(=O)(=O)N2CCc3ccccc32)cn1C` here?
Its proliferation is -2.09%.

With `CC1(C)Cc2c(sc(NC(=O)C(=O)NCC3CCCO3)c2C(=O)O)CO1` (centres undefined) as the molecule, how does the proliferation read?
The proliferation was -1.4%.

With `CCC1(C)Cc2c(sc3nnn(CC(=O)Nc4ccc(Cl)cc4)c(=O)c23)CO1` (centres undefined) as the molecule, how does the proliferation read?
The proliferation was -4.3%.

Which proliferation does the source give for `CN(C)c1nc(N)nc(Cn2nnc(-c3ccc(C(F)(F)F)cc3)n2)n1` here?
The proliferation was 1.04%.

Which proliferation does the source give for `CCC(C)NC(=O)/C=C/c1ccc(S(=O)(=O)NCc2ccco2)cc1` (centres undefined) here?
The proliferation was -2.61%.

For `CN1CCN(c2ccc(CNS(=O)(=O)c3cccc(F)c3)cc2)CC1`, which proliferation is on record?
Its proliferation is -0.97%.

For `CCCOC1CCCN(Cc2cn(C)nc2-c2ccccc2F)C1` (centres undefined), which proliferation is on record?
The proliferation was 1.33%.

Which proliferation does the source give for `O=S(=O)(Cc1nnnn1-c1ccccc1)c1ccccc1` here?
The proliferation was -0.06%.

Which proliferation does the source give for `OC1CN=C2Sc3ccccc3N2C1` (centres undefined) here?
Its proliferation is 5.2% (active).

For `C/C(Cl)=C\Cn1c(Nc2cccc(C)c2)nc2c1c(=O)n(C)c(=O)n2C`, which proliferation is on record?
Its proliferation is -1.44%.

Which proliferation does the source give for `COc1ccc(NC(=O)CNc2cc(S(=O)(=O)N3CCOCC3)ccc2N2CCOCC2)c(OC)c1` here?
The proliferation was -0.63%.

For `CC(=O)Nc1ccc(/C(C)=N/NC(=O)CN(c2ccccc2Br)S(C)(=O)=O)cc1`, which proliferation is on record?
Its proliferation is 0%.

Which proliferation does the source give for `COC(=O)c1ccc(C(NC(=O)OCc2ccccc2)/C(C)=C/[C@@H](C)C(=O)NCc2ccc(OC)c(OC)c2)cc1` (some centres undefined) here?
The proliferation was -1.99%.

Which proliferation does the source give for `O=c1c2ccccc2c(-c2ccc(Br)cc2)nn1Cc1ccccc1` here?
The proliferation was -5.75%.

For `Cc1noc(COc2ccccc2OCc2onc(C)c2Cl)c1Cl`, which proliferation is on record?
The proliferation was -3.09%.
